From PubChem
Rows were chosen to be rich in hits. Some 1.1% of all compounds tested hit in one or more screens of this group.
UGM FP inh = M. tuberculosis UGM enzyme inhibitors, primary screen, biochemical, fluorescence polarization, single point | UDP-galactopyranose mutase (Mycobacterium tuberculosis (strain ATCC 25618 / H37Rv)), … | purified UGM, fluorescence polarization probe displacement | inhibition, % at 10 µM | hit rate 0.06% among 320,000 | AID 504406, 2011; in the data active = inhibition above about 10%, passing the limit was not always enough
SSB-PriA inh = inhibitors of Klebsiella pneumoniae PriA binding to SSB C-terminal tail, primary screen, biochemical, AlphaScreen; PriA–SSB C-terminal tail interaction (Klebsiella pneumoniae); AlphaScreen SSBct-PriA binding, biotinylated peptide; inhibition, % at 33 µM; hit rate 0.6% among 430,000; in the data active = inhibition mostly above about 37%, no sharp cut-off; inactive = mostly below about 20%
Mtb bLac sens = beta-lactam sensitization of Mtb H37Rv, H37Rv; M. tuberculosis H37Rv growth with meropenem, percent inhibition; inhibition, % at 25 µM; hit rate 0.27% among 330,000; call rule not given here;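 note: growth measured after seven days incubation then overnight dye step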
RecA intein inh = Mtb RecA intein splicing inhibitors, primary screen, biochemical, fluorescence, HTS | Protein RecA (Mycobacterium tuberculosis (strain ATCC 25618 / H37Rv)), P9WHJ3 | cell-free RecA intein splicing | AID 2221, 2009 | hit rate 0.75% among 290,000 | inhibition, % (test concentration not listed); in the data active = inhibition above about 30%
Target sequence (P9WHJ3 whole entry, looked up): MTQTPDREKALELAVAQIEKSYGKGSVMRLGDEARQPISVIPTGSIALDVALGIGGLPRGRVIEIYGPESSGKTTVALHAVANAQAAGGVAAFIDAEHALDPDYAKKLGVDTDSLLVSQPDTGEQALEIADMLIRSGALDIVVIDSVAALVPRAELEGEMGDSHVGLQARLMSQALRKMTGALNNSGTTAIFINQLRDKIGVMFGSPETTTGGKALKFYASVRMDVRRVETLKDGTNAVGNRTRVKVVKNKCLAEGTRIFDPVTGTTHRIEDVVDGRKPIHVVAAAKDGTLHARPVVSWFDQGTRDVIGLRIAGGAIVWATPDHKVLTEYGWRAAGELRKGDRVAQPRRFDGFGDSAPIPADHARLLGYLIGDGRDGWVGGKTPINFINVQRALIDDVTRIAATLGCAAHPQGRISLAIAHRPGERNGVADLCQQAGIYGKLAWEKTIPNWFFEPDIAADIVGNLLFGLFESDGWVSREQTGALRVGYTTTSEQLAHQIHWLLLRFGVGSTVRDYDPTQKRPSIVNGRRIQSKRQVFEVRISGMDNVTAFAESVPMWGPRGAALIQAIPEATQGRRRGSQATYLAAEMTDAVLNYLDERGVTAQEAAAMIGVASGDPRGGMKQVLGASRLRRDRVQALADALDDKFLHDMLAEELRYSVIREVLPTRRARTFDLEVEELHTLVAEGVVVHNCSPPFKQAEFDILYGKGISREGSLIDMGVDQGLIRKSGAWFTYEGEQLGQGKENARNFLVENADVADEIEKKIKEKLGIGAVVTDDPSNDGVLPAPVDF
Rv3671c inh = Rv3671c serine protease inhibitors, primary screen, biochemical, fluorescence polarization, M. tuberculosis H37Rv | P9WHR9 | inhibition, % at 5.96 µM | hit rate 0.048% among 320,000 | AID 2606, 2010; in the data active = inhibition above about 38%;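 note: extracellular domain of Rv3671c used as enzyme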
A number is an active result; - = inactive; . = not tested or not shown.

SMILES	UGM FP inh	SSB-PriA inh	Mtb bLac sens	RecA intein inh	Rv3671c inh
COc1cc(C(c2c(C)[nH]n(-c3ccccc3)c2=O)c2c(C)[nH]n(-c3ccccc3)c2=O)cc(OC)c1OC	-	-	-	98	-
Nc1c(Cl)ncnc1NN=Cc1ccc2ccccc2n1	.	54.4	.	.	.
CC(=NNC(=S)SCc1ccccc1)c1ccccn1	.	-	.	.	.
Cc1cc(C(=O)Nc2nc(-c3ccccn3)cs2)ccc1[N+](=O)[O-]	-	47.4	-	-	-
Cc1ccccc1NCc1ccc(O)c2ncccc12	-	97.4	-	-	-
Oc1cc(Nc2cccnc2)cc2cccnc12	-	89.1	-	.	-
O=[N+]([O-])c1cc(F)cc2cccnc12	.	55	.	.	.
Cn1ccnc1SCC1CCN(S(=O)(=O)c2ccc3c(c2)CCCC3)CC1	.	63	.	.	.
CC(=NNC(=O)C1CCCN(S(=O)(=O)c2ccccc2)C1)c1ccccn1 (stereo unspecified)	.	49	.	.	.
Cc1ccc(NC(=O)CSc2nc3c(sc(=S)n3-c3ccc(Cl)cc3)c(=O)[nH]2)cc1F	.	-	.	.	.
O=C(Nc1nc(-c2ccccn2)cs1)c1cc(S(=O)(=O)N2CCOCC2)c(Cl)cc1Cl	.	76.2	.	.	.
O=C(Nc1nc(-c2ccccn2)cs1)C1(n2cnnn2)CCCCC1	.	158.5	.	.	.
CC(Oc1ccc(Br)cc1)C(=O)Nc1nc(-c2ccccn2)cs1 (stereo unspecified)	-	-	-	-	-
Cc1ccc(NC(=O)COC(=O)CCc2c[nH]c3ccccc23)cc1[N+](=O)[O-]	-	40	-	-	-
COc1cc2nc(N3CCNCC3)nc(N)c2cc1OC	-	46	-	-	-
CC(NC(=O)c1cccs1)C(=O)Nc1nc(-c2ccccn2)cs1 (stereo unspecified)	.	103	.	.	.
Cc1ccc(C)c(NC(=S)Nc2ncccc2C)c1	-	40	-	-	-
CCn1c(SCC(=O)Nc2nc(-c3ccc(C)cc3)cs2)nnc1-c1ccccc1	-	-	-	-	-
N#CC1=C(N)Oc2n[nH]c(-c3ccccc3)c2C12C(=O)Nc1ccccc12 (stereo unspecified)	-	-	-	-	-
O=[N+]([O-])c1cc(O)cc2cccnc12	.	-	.	.	.
O=C(CSc1cccc2cccnc12)Nc1cc(Cl)cc(Cl)c1	.	57	.	.	.
Cc1ccc(S(=O)(=O)CCC(=O)Nc2ccc(F)cc2F)cc1	.	-	.	.	.
Clc1cc2cccnc2c2ncccc12	-	99	-	.	-
Cc1ccc(NC(=O)CSc2cn(C)c3ccccc23)cc1Cl	.	-	.	.	.
CCc1ccc(C(=O)Nc2nc(-c3ccccn3)cs2)cc1	.	85.3	.	.	.
SMILES	UGM FP inh	SSB-PriA inh	Mtb bLac sens	RecA intein inh	Rv3671c inh
CN1C(=O)N(C)c2cccc3cccc1c23	-	-	-	-	-
COc1cccc2c(=O)n(CC(=O)Nc3ccc(F)cc3)ccc12	-	104	-	-	-
CCC(=O)Nc1cc(C)nn1-c1nc(C)c(CC)c(=O)[nH]1	.	-	.	.	.
Oc1ccc(CNc2cc(Cl)cc(Cl)c2)c2cccnc12	.	66.8	.	.	.
O=C(NCCN1CCOCC1)c1ccncc1	-	-	-	-	-
Cc1nc(C)c(C(=O)Nc2nc(-c3ccccn3)cs2)s1	.	157.0	.	.	.
COC(=O)C1CC(Oc2ccccc2F)CN1C(=O)c1cccs1 (stereo unspecified)	.	-	.	.	.
COc1ccc(OC)c(S(=O)(=O)N2CCN(c3ccc4nnc(C5CC5)n4n3)CC2)c1	.	-	.	.	.
O=[N+]([O-])c1ccc(C(Nc2nccs2)c2ccc3cccnc3c2O)cc1 (stereo unspecified)	.	-	.	.	.
N#CC(C#N)=C(/C=C/c1cccs1)C1CC1	.	42.0	.	.	.
COc1ccccc1CN(C)CC(=O)Nc1cccc(S(=O)(=O)N2CCCC2)c1	-	-	-	.	-
CC1CCN(S(=O)(=O)c2cc(S(=O)(=O)N3CCC(C)CC3)c3cccc4c3c2NC4=O)CC1	.	-	.	.	.
CC(C)(C)CNC(=O)c1ccc(C(=O)Nc2nc(-c3ccccn3)cs2)cc1	.	-	.	.	.
COc1cccc(CN(C)CC(=O)Nc2cc(S(=O)(=O)N3CCCC3)ccc2Cl)c1OC	.	42	.	.	.
O=C(Nc1nc(-c2ccccn2)cs1)c1sccc1C1CC1	.	114.5	.	.	.
O=[N+]([O-])c1cccnc1Sc1ccc(F)cc1	-	42	-	-	-
CN(C)c1ccc(-c2cc(O)c3ncccc3c2)cc1	-	-	-	.	-
CC(C)c1ccc(NC(=O)CSc2cccc3cccnc23)cc1	.	-	.	.	.
COc1cc2c(cc1OC)C(COc1ccc(C(=O)O)cc1)NCC2 (stereo unspecified)	.	-	.	.	.
COc1ccc(-c2nnc(OC)c3ccccc23)cc1	-	-	-	-	-
Brc1ccc(OCc2nc(-c3ccccn3)n[nH]2)cc1	-	86	-	-	-
OCCCNC(=S)Nc1ccc2nc(-c3ccccn3)c(-c3ccccn3)nc2c1	-	72	-	-	-
O=C1CSC(=S)N1N=Cc1ccc(O)c(O)c1O	.	100	.	.	.
O=[N+]([O-])c1ccc(N2CCCCC2)cc1[N+](=O)[O-]	.	73.3	.	.	.
Cc1cc(OC(NC(=O)c2ccccc2)C(=O)c2ccccc2)nc(SCc2ccccc2)n1 (stereo unspecified)	.	-	.	.	.
SMILES	UGM FP inh	SSB-PriA inh	Mtb bLac sens	RecA intein inh	Rv3671c inh
O=C(Nc1nc(-c2ccccn2)cs1)c1ccccc1Cl	.	99.8	.	.	.
O=C(NCCC(O)c1ccc2c(c1)OCO2)c1ccc(Cl)s1 (stereo unspecified)	.	37.0	.	.	.
Cc1cc(C(=O)N2CCCSCC2CN(C)C)c(C)o1 (stereo unspecified)	.	-	.	.	.
O=C(COc1ccnc2c1CCCC2)NCc1ccco1	.	-	.	.	.
CN(C)NC(=S)Nc1ccc2nc(-c3ccccn3)c(-c3ccccn3)nc2c1	-	79	-	-	-
CC(=NNC(=O)c1sc(NS(=O)(=O)c2ccc(C)cc2)nc1C)c1sc(N)nc1C	.	-	.	.	.
Cc1ccc([N+](=O)[O-])cc1S(=O)(=O)Nc1ccc(-c2cn3c(n2)SCC3)cc1	.	39	.	.	.
O=C(NCCN1CCN(c2ccccc2F)CC1)c1cc2ccccc2oc1=O	.	-	.	.	.
O=C(CCCOc1ccc2c(c1)OCO2)NCCCn1ccc2cccnc21	.	-	.	.	.
COc1ccc(C)cc1S(=O)(=O)NCC1CCN(C(=O)c2cccnc2SC)CC1	.	-	.	.	.
CC1CC1C(=O)Nc1nc(-c2ccccn2)cs1 (stereo unspecified)	-	60	-	-	-
COc1cc(C(C)=O)ccc1OC(=O)c1cc2cccc(OC)c2oc1=O	-	-	-	-	-
CN(CC1Cc2ccccc2CO1)S(=O)(=O)c1cccnc1 (stereo unspecified)	.	-	.	.	.
COc1ccc(CCNC(=O)c2nc(SC)ncc2Cl)cc1OC	.	-	.	.	.
Cc1noc(Cc2ccccc2NC(=O)c2ccc(-n3cccc3)cc2)n1	.	-	.	.	.
CCCc1cc(=O)[nH]c(-n2nc(C)cc2NC(=O)C(=O)NCc2ccc(F)cc2)n1	.	-	.	.	.
